Hits are enriched below; roughly 2.2% of the tested compounds scored in any of these assays.
PGC1a acetyl inh: PGC1a acetylation modulation, inhibitor mode; U2OS PGC1a acetylation, AlphaScreen anti-acetyl-lysine; with virally co-expressed GCN5 acetyltransferase; AID 651687; actives 0.17% (n = 350,000); inhibition, % at 15.6 µM;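 active = every replicate shows inhibition of at least 40%; inconclusive = mean inhibition at least 40% but some replicate below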
MITF TRPM1 inh: inhibitors of MITF-driven TRPM1 promoter in melanoma cells | inhibition, % at 12.5 µM | actives 0.83% (n = 330,000) | SK-MEL-5 TRPM1 promoter luciferase, 24 h;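 active = mean inhibition across replicates of 60% or more, whatever share of single replicates reaches that level; inconclusive = some that reach 60%, reason not given; inactive = mean inhibition across replicates below 60%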
PAX8 reporter: inhibitors of PAX8 transcriptional activity in RMG-I cells; RMG-I TPO-luciferase reporter, SteadyGlo, 24 h; inhibition, % at 12.6 µM; actives 1.2% (n = 360,000);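 active = mean replicate inhibition at least 60% with every replicate also reaching 60%; inconclusive = only one of the two criteria is met; inactive = mean below 60% and not all replicates reaching 60%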;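 note: luciferase light reporting Pax8 driven TPO promoter activity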
EBV LMP1 NFkB: inhibitors of Epstein-Barr LMP1-induced NF-kappaB reporter. LMP1-induced NF-kappaB luciferase reporter cells, luminescence. AID 504558. actives 0.69% (n = 350,000). inhibition, % at 12.5 µM; in the data active = inhibition above about 41%; inconclusive = no clear call, values can overlap the other calls
LGR2 inh: blocks bursicon-induced cAMP signaling via Drosophila LGR2 | AID 720647 | actives 0.35% (n = 380,000) | HEK293 LGR2, CRE-luciferase, bursicon-stimulated, 4 h | inhibition, % at 9.99 µM;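 active = drop in luminescence signal, shown as inhibition above about 50% in the replicate tests, limit read from the data, passing the limit was not always enough; inconclusive = probably only some replicates passing the limit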;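 note: agonist challenge used bursicon conditioned medium at about half maximal strength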
EWS-Fli block: inhibitors of EWS/Fli oncoprotein transcriptional activity. actives 0.67% (n = 350,000). A673 NR0B1-luciferase reporter, viability-normalised. inhibition, % at 12.6 µM;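 active = mean inhibition of at least 50% after viability correction, with every replicate also passing that limit; inconclusive = mean reaches 50% but only one of two replicates passes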;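 note: firefly luciferase signal divided by Alamar Blue viability fluorescence both relative to DMSO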
A number is an active result; – = inactive; ? = inconclusive; · = not tested or not shown; ! = not active in a repeat.

SMILES	PGC1a acetyl inh	MITF TRPM1 inh	PAX8 reporter	EBV LMP1 NFkB	LGR2 inh	EWS-Fli block
O=C1NC(=O)C(=Cc2cccc(OCCOc3ccccc3)c2)C(=O)N1	–	–	–	–	–	–
CCn1nc(-c2ccccc2)nc2c(=O)n(C)c(=O)nc1-2	–	99.3	·	–	·	·
CC(O)C1C=CC=CC(=O)OC2CC3OC4C5OC5(C)C(O)CC4(COC(=O)C(O)C(C)CCO1)C2(C)C31CO1 (stereo not drawn)	86.9	79.2	112.7	88.3	103.7	–
COc1ccc(CC2C(=O)NC(C)C(=O)N(C)C3C(=O)N(C)C(Cc4ccc(O)c(c4)Oc4ccc(cc4)C3O)C(=O)NC(C)C(=O)NC(C)C(=O)N2C)cc1 (stereo not drawn)	76.1	104.2	110.5	84.6	98.9	–
CCOC(=O)[C@]12Cc3cc(C)ccc3[C@H]1N(CCC(=O)OC)C(=O)c1ccccc12	·	·	–	·	52.8	–
CC1Oc2cc3c(-c4c(O)cc(O)c5c(O)c6c(cc45)OC(C)C(C)C6=O)c(O)cc(O)c3c(O)c2C(=O)C1C (stereo not drawn)	–	82.3	·	–	·	·
CCOc1ccc(-c2cc(C)[n+](CCN3CCOCC3)c(-c3ccc(OCC)cc3)c2)cc1	–	–	97.5	–	–	–
COC(=O)[C@@H]1[C@@H](CO)[C@@H]2Cn3c(ccc(C4=CCCC4)c3=O)[C@H]1N2CC1CCCCC1	·	·	·	·	–	–
COC(=O)[C@H]1[C@H](CO)[C@H]2Cn3c(ccc(-c4ccccc4)c3=O)[C@@H]1N2CC1CC1	·	·	·	·	–	–
C=C1[C@@H](C)[C@H]2[C@H](Cc3ccccc3)NC(=O)[C@]23OC(=O)/C=C/[C@H](O)CCC[C@@H](C)C/C=C/[C@H]3[C@@H]1O	–	–	74.1	–	–	–
COC(=O)[C@@H]1[C@@H](CO)[C@@H]2Cn3c(ccc(/C=C/c4ccccc4)c3=O)[C@H]1N2C(=O)C1CC1	·	·	·	·	–	–
CCOC(=O)[C@]12Cc3c(cc(OC)c(OC)c3OC)[C@H]1N(C1CCCCC1)C(=O)c1ccccc12	·	·	88.9	·	?	–
CC(=O)O[C@H]1C[C@@H]2OC3C=C(C)CCC3(C)[C@@]1(C)[C@@]21CO1 (stereo partly drawn)	83.8	65.9	110.0	91.3	102.4	–
COC(=O)[C@H]1[C@H](CO)[C@H]2Cn3c(ccc(C4=CCCCC4)c3=O)[C@@H]1N2CC1CCCCC1	–	·	·	·	–	–
CCOC(=O)[C@]12Cc3cc(Cl)ccc3[C@H]1N(C1CCCCC1)C(=O)c1cc(OC)ccc12	·	·	105.5	·	100.9	67.6
CCOC(=O)[C@]12Cc3ccc(C)cc3[C@H]1N(C1CCCCC1)C(=O)c1cc(OC)ccc12	·	·	101.0	·	54.7	?
C=C1C(C)C2C(Cc3ccccc3)NC(=O)C23C(OC(C)=O)C=CC(C)(O)CC(C)CC=CC3C1O (stereo not drawn)	–	–	?	–	–	–
COC1/C=C/C=C(\C)Cc2cc(O)c(Cl)c(c2)N(C)C(=O)CC(OC(=O)C(C)C)C2(C)OC2C(C)C2CC1(O)NC(=O)O2 (stereo not drawn)	·	–	75.5	–	–	–
O=C(Cc1ccccn1)N1CCCCN2[C@H](CO)[C@@H](c3ccc(-c4ccc(F)cc4)cc3)[C@H]2C1	–	·	–	·	–	–
Nc1cncc(C(=O)O)c1	–	–	–	61.3!	–	–
CC1=CC2OC3CC4OC(=O)C=CC=CC(=O)OCCC(C)C(O)C(=O)OCC2(CC1)C4(C)C31CO1 (stereo not drawn)	77.4	103.5	102.2	81.7	·	–
O=C(Cc1cccnc1)N1CCCCN2[C@H](C1)[C@@H](c1ccc(C#CC3(O)CCCC3)cc1)[C@@H]2CO	–	·	–	·	–	–
NC(Cc1ccc(F)cc1)c1csc(Nc2ncccn2)n1 (stereo not drawn)	·	·	74.0	·	–	–
COc1ccc(-c2nc3ccccc3c(=O)n2-c2ccc(OC)cc2)cc1	–	–	–	–	–	–
COc1cc2cc(C(=O)N3CC(COS(C)(=O)=O)c4ccc(O)cc43)[nH]c2c(OC)c1OC (stereo not drawn)	–	109.8	·	89.5	·	·
SMILES	PGC1a acetyl inh	MITF TRPM1 inh	PAX8 reporter	EBV LMP1 NFkB	LGR2 inh	EWS-Fli block
CCOC(=O)[C@]12Cc3cc(Cl)ccc3[C@H]1N(C)C(=O)c1cc(OC)ccc12	·	·	–	·	?	–
O=C(Cc1ccccn1)N1CC2(C1)[C@H](c1ccccc1)[C@H](CO)N2Cc1ccccn1	–	·	–	·	–	–
CN1/C(=C\C=C2C(=O)NC(=O)NC2=O)C(C)(C)c2ccccc21	–	–	–	–	–	–
C=C1C(=O)[C@@]23C[C@H]4[C@@H]5[C@@]6(C)CCC[C@@]57[C@@H]2[C@@H](O)[C@@H]1C[C@H]3[C@H]7N4C6	–	·	·	–	59.0	–
O=C1CCCN1C(=O)c1cncc(Br)c1	·	–	·	–	·	·
CCOC(=O)[C@]12Cc3cc(OC)ccc3[C@H]1N(CC(=O)OC)C(=O)c1ccccc12	·	·	–	·	–	–
CCOC(=O)[C@]12Cc3cc(OC)ccc3[C@H]1N(C)C(=O)c1cc(OC)ccc12	·	·	–	·	?	–
CCN1/C(=C/C=C/C2=[N+](CC)c3ccccc3C2(C)C)C(C)(C)c2ccccc21	–	·	106.3	–	54.5	59.1
CCOC(=O)[C@]12Cc3ccccc3[C@H]1N(C(C)C)C(=O)c1ccccc12	·	·	–	·	?	–
O=C(O)CCC(=O)NCCC1=c2ccccc2=N/C1=C\c1c(O)n(Cc2ccc(F)cc2)c(=S)[nH]c1=O	–	–	62.5	–	–	–
O=C(Cc1ccncc1)N1CCCCN2[C@H](CO)[C@H](c3ccc(-c4ccncc4)cc3)[C@@H]2C1	–	·	–	·	–	·
CCOC(=O)[C@]12Cc3cc(C)ccc3[C@H]1N(C1CCCCC1)C(=O)c1ccccc12	·	·	86.4	·	64.4	–
COC(=O)[C@H]1[C@H](CO)[C@H]2Cn3c(ccc(-c4ccncc4)c3=O)[C@@H]1N2CCc1ccccc1	·	·	·	·	–	–
CC(C)NC(=O)N1[C@@H]2c3ccc(-c4cccc(C(=O)N(C)C)c4)c(=O)n3C[C@H]1[C@H](CO)[C@H]2C(=O)O	·	·	·	·	–	–
CC(=O)OC1CC2OC3C=C(C)CCC3(C)C1(C)C21CO1 (stereo not drawn)	87.2	·	·	·	103.8	–
O=C(NC(=C(Cl)Cl)P(=O)(c1ccccc1)c1ccccc1)c1ccccc1	–	–	108.2	–	–	–
N#Cc1ccc2nc(-c3ccc(CN4CCC(n5c(=O)[nH]c6ccccc65)CC4)cc3)c(-c3ccccc3)nc2c1	·	·	90.8	·	–	–
Cc1ccc(OCCOc2cccc(C=C3C(=O)NC(=O)NC3=O)c2)c(C)c1	·	–	–	45.0	76.7	?
CC1=C2C[C@H]3[C@@H](CC=C4C[C@@H](O)CC[C@@]43C)[C@@H]2CC[C@]12O[C@@H]1C[C@H](C)CN[C@@H]1C2C (stereo partly drawn)	–	·	–	·	·	–
